TROY NFkB inh – blocks TROY-dependent signaling in reporter cells; Q293 LMP1-TROYcd NF-kB luciferase reporter, 4 h; inhibition, % at 10 µM; actives 0.98% (n = 360,000); AID 1347056;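 active means compounds whose plate-normalised and pattern-corrected inhibition of the luciferase reporter signal at the single screening dose is 50% or more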
Platelet DG rel – platelet dense granule release activity | human platelet-rich plasma, SFLLRN dense granule ATP release, luminescence | inhibition, %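 (compounds screened at 7.5 µM in platelet-rich plasma)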 | actives 0.22% (n = 300,000) | AID 1663;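 active means mean replicate score, as percent of positive control, at or above 50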
HSP90 refold inh – HSP90 refolding inhibition in rabbit reticulocyte lysate | AID 1789 | inhibition, % at 5.6 µM | luciferase refolding luminescence, 3 h | actives 0.91% (n = 290,000);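 active means inhibition above the screen-wide mean plus 3 SD, computed separately per campaign, cut at about 16% in these data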;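 further: 0% = DMSO wells and 100% = 60 µM geldanamycin wells; inhibitors lower the luminescence because luciferase stays unfolded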
C8 TRAIL sens – sensitizes caspase-8 expressing cells to TRAIL; inhibition (viability loss, TRAIL sensitization), % at 10 µM; AID 624354; actives 1% (n = 360,000); NB7+C8 cells + TRAIL, ATPlite viability luminescence;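 active means compounds causing at least 50% loss of cell viability in the single-dose screen, relative to plate controls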
TWEAK Fn14 block – inhibitors of TWEAK-Fn14 interaction signaling; AID 1159606; TWEAK-stimulated Fn14 reporter cells, luciferase luminescence, 8 h; actives 2% (n = 360,000); inhibition, % at 10 µM; in the data active means inhibition above about 50%
PPC-1+TRAIL kill – compounds killing PPC-1 cancer cells with TRAIL present (potentiator screen, no TRAIL-free arm); PPC-1 cells + TRAIL, ATPLite viability luminescence; cell killing (% activity), % at 4 µM or 5 µM; actives 0.41% (n = 220,000); AID 1443;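 active means cell killing above 50% in the first pass at 4 µM, then a duplicate retest at 5 µM averaging 50% or more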;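 further: plate controls were cells with TRAIL plus DMSO for no effect and medium-only wells lacking cells for full effect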
PPC-1 tox – kills PPC-1 cells. actives 50% (n = 1,200). PPC-1 viability, ATPlite luminescence, overnight. shares compounds with PPC-1+TRAIL kill. cytotoxicity, % at 5 µM. AID 1447;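 active means reconfirmed compounds whose average cytotoxicity reaches 50% or more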;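 further: 0% = DMSO-treated cells and 100% = wells holding medium but no cells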
Active calls of the source: *; x = no result shown. Compounds with a hit are over-represented: about 3.5% of the library has one in this group of screens.

SMILES | TROY NFkB inh | Platelet DG rel | HSP90 refold inh | C8 TRAIL sens | TWEAK Fn14 block | PPC-1+TRAIL kill | PPC-1 tox
CC(C)(C)SCCNC(=O)c1ccc(Cl)c([N+](=O)[O-])c1 | 20 | -3 | -4 | -4 | -9 | 31 | x
CCOC(=O)C(C)/C(C)=N/NC(=O)CCC(=O)Nc1cc(C)ccc1C (stereo not drawn) | -6 | -1 | 2 | -7 | -10 | -13 | x
Cc1ccc(/C=C/C(=O)c2c(C)nc3ccccn23)cc1 | -35 | -8 | -6 | 22 | 52* | 7 | x
CCCCN1C=CC(=C2C(=O)c3ccccc3C2=O)C=C1 | 85* | 29 | 83* | 95* | 99* | 96* | 96*
Cc1ccc(C(=O)Nc2nc3c(s2)CCCC3)o1 | -14 | 26 | 6 | 65* | 50 | 52* | 53*
Cc1ccc2nc(NC(=O)c3ccc(Cl)s3)sc2c1 | -47 | -3 | -6 | 42 | 14 | 9 | 10
Cc1cc(=O)[nH]c(N=N/C(=N/Nc2ccccc2C)c2ccccc2)n1 | -37 | 1 | 7 | 2 | -35 | 42 | 36
Cc1ccc(NC(=O)c2csc(-c3ccccc3)c2C)cc1 | 74* | x | 34* | 81* | 81* | 80* | 82*
CC(C)c1ccc(Nc2nnc(SCC(=O)Nc3ncc(S(=O)(=O)c4ccc([N+](=O)[O-])cc4)s3)s2)cc1 | -5 | -2 | 1 | 76* | -6 | 64* | 65*
Cc1ccc(NC(=O)CSc2nc3ccccc3c(=O)[nH]2)cc1[N+](=O)[O-] | 15 | x | x | 0 | -14 | x | x
COC(=O)C[C@H]1C=C[C@@H](NC(=O)c2ccncc2)[C@@H](CO)O1 | x | x | x | -1 | x | x | x
CCc1nc(CN2CCCC(C(=O)c3ccc4c5c(cccc35)CC4)C2)c(C)[nH]1 (stereo not drawn) | 11 | -1 | 2 | 18 | -4 | 13 | 17
CCOC(=O)c1ccc(Nc2cc(C)nc(C)c2C(=O)OCC)cc1 | 7 | 14 | 1 | 11 | 2 | 4 | -2
O=C1c2ccccc2C(=O)C1c1ccncc1 | -28 | 17 | 15 | 57* | 29 | 59* | 58*
CCCS(=O)(=O)NC(=O)C1(C)CCN(C(=O)c2cccnc2Oc2ccccc2)C1 (stereo not drawn) | 7 | x | x | -16 | 5 | x | x
CCCC(C)NC(=O)c1nc(-c2ccccc2)n(-c2ccccc2)n1 (stereo not drawn) | 10 | -4 | 2 | 17 | 3 | -8 | 4
Nc1nc(Nc2ccc(Cl)cc2)nc2ccccc12 | 14 | 73* | 16* | 76* | 80* | 79* | 80*
O=C(NO)c1cc(OCC(F)(F)F)ccc1OCC(F)(F)F | -5 | -4 | 2 | 51* | 6 | -4 | x
COc1ccc(-c2cc(C#N)nc(Cl)n2)cc1 | 80* | -3 | 4 | 21 | 30 | 22 | 19
COc1ccc(/C=N/NC(=O)c2ccc(N(C)S(=O)(=O)c3ccccc3)cc2)c(OC)c1 | 13 | 3 | -5 | 1 | -13 | 8 | x
COC(=O)CSc1nc2cc(OC)ccc2cc1C#N | -68 | 3 | 2 | 71* | -1 | 69* | 63*
COc1ccc(S(=O)(=O)N[C@H]2CC[C@H](CCNC(=O)c3ccccc3F)O[C@@H]2CO)cc1 | x | x | x | 5 | x | x | x
O=C(O)C(O)(c1ccccc1)C(O)c1ccccc1 (stereo not drawn) | -19 | 3 | x | -10 | 6 | x | x
N#Cc1ccccc1NC(=O)CNc1ccccc1N1CCCCC1 | 8 | 2 | -1 | -6 | 2 | -13 | -24
OC(c1cccc(Cl)c1)c1nc(-c2ccoc2)cs1 (stereo not drawn) | 17 | x | x | -15 | 16 | x | x
SMILES | TROY NFkB inh | Platelet DG rel | HSP90 refold inh | C8 TRAIL sens | TWEAK Fn14 block | PPC-1+TRAIL kill | PPC-1 tox
CCOC(=O)C1(C)/C(=N/Nc2ccccc2)C(=O)C(=O)N1c1ccccc1 (stereo not drawn) | 4 | 15 | 1 | 2 | -9 | -9 | -1
CCOC(=O)c1sc(NC(=O)c2ccc(Br)o2)cc1C | -35 | 34 | -5 | 31 | -3 | 28 | x
O=C(O)c1cc(Cl)ccc1NC(=O)C1CCCO1 (stereo not drawn) | 12 | -2 | -2 | 6 | 6 | 14 | -10
O=C(CCN1C(=O)c2ccccc2C1=O)Nc1ccc(-c2nc3ccccc3o2)cc1 | -21 | 3 | 0 | 1 | -25 | 12 | x
COc1ccc(/C=N/Nc2nc(-c3cccnc3)nc3ccccc23)cc1OC | 9 | 7 | 4 | 15 | 7 | -6 | x
Cc1cccc(NC(=O)c2cnc3ccccn3c2=O)c1 | -18 | x | -1 | 70* | 80* | 60* | 59*
CC1(C)CC(=O)c2sc(NC(=O)c3ccccc3)nc2C1 | x | 3 | -2 | x | x | 52* | 52*

Bioassay records deposited in PubChem BioAssay by several laboratories.
